About 83,000 compounds went through this panel and 20% of them were active in at least one assay; those are over-represented in the sample as a whole.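 Plates (96-well) were seeded with cells, treated with compound at one concentration, and incubated for 48 hours before percent growth was determined.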 Active and inactive are the calls of the source. Rule for the calls: active = growth percent below 10; inactive = the rest.
Columns and labels:
Experiment in all cases: NCI-60 one-dose screen, 48 h (100 = growth as untreated, 0 = no growth, -100 = all killed)
Conditions in all cases: 10 µM unless noted
[1] = system: BT-549 breast
[2] = system: MDA-MB-435 melanoma
[3] = system: SW-620 colon
[4] = system: MCF7 breast
[5] = system: HCT-116 colon
[6] = system: HCC-2998 colon
[7] = system: KM12 colon

Measured: growth

O=C(Cn1ccnc1)NC(c1ccccc1)c1ccccc1
inactive: [1] 105% | [2] 99.4% | [3] 106% | [4] 100% | [5] 106% | [6] 97.6% | [7] 103%

Cc1c(C)c(N2C(=O)C=CC2=O)c(C)c(C)c1N1C(=O)C=CC1=O
inactive: [1] 110% | [2] 102% | [3] 81.7% | [4] 103% | [5] 83% | [6] 97.1% | [7] 119%

CCC1=C(c2ccc(OC)cc2)C(C)(C)Oc2cc(O)c(CN3CCCC3)cc21
inactive: [1] 65.7% | [2] 70.9% | [3] 89.7% | [4] 89.7% | [5] 46.9% | [6] 18.1% | [7] 81.1%

CN=C(NC)N/N=C(C)\C=N\NC(=NC)NC
inactive: [1] 110% | [2] 104% | [3] 99.5% | [4] 104% | [5] 105% | [6] 110% | [7] 104%

Cn1cc(-c2nc(-c3c[nH]c4ncccc34)cs2)c2cccnc21
active: [2] 5.79%
inactive: [1] 64.7% | [3] 60.4% | [4] 59% | [5] 41.7% | [6] 76.1% | [7] 52.1%

O=C1Nc2ccc(F)cc2/C1=C/c1nc(-c2ccc(F)cc2)n2ccccc12
inactive: [1] 96.8% | [2] 85% | [3] 80.1% | [4] 85.6% | [5] 91.1% | [6] 108% | [7] 87.6%

C=C(C[C@](O)(C(=O)/C=C/c1ccc(Cl)cc1)C(=O)OC)c1ccccc1
inactive: [1] 79.5% | [2] 66.5% | [3] 30.3% | [5] 34.9% | [6] 41.9% | [7] 15.3%
active: [4] 5.85%

CCC(c1ccccc1)c1noc(CCN(CC)CC)n1 (stereo not drawn)
inactive: [1] 84.6% | [2] 110% | [3] 120% | [4] 86.5% | [5] 92% | [6] 106% | [7] 105%

CCCn1cnc2c1c(=O)n(CCCCC(C)=O)c(=O)n2C
inactive: [1] 103% | [2] 117% | [3] 97.7% | [4] 92.6% | [5] 96.8% | [6] 100% | [7] 114%

O=C(/C=C/c1ccc(O)c(O)c1)N1CCN(c2ccc(Cl)cc2)CC1
inactive: [1] 56.9% | [2] 67.9% | [3] 64% | [4] 74.9% | [5] 55.7% | [6] 82.9% | [7] 73.5%

Cc1cc(C(=O)O)c(C)cc1C(=O)O
inactive: [1] 103% | [2] 113% | [3] 114% | [4] 96% | [5] 105% | [6] 95.1% | [7] 113%

Clc1ccc([C@@H]2C[C@@H]3Cc4cc(Br)c5ccccc5c4N2O3)c(Cl)c1
inactive: [1] 97.7% | [3] 55.4% | [4] 34% | [5] 76.6% | [6] 87% | [7] 66.7%
active: [2] 4.61%

Cc1cccc(Cl)c1NC(=O)c1ccc2nc(NC(=O)NC3CC(C)(C)NC(C)(C)C3)sc2c1
inactive: [1] 95% | [2] 90% | [3] 110% | [4] 86.5% | [5] 89.1% | [6] 96.5% | [7] 110%

Clc1cc(Cl)c(OCC#CI)cc1Cl
active: [3] -65.9% | [4] 9.27% | [5] -71.6%
inactive: [1] 135% | [2] 55.5% | [6] 109% | [7] 82.1%

COc1ccc(/C=C2\NC(=S)NC2=O)cc1
inactive: [1] 105% | [2] 110% | [3] 105% | [4] 99.9% | [5] 99.4% | [6] 117% | [7] 101%

Cn1cc(-c2csc(-c3c[nH]c4ncccc34)n2)c2cc(F)cnc21
inactive: [1] 74.1% | [2] 20% | [3] 81.3% | [4] 56.8% | [5] 59.8% | [6] 62.2% | [7] 49.4%

O=C(/C=C/c1cccnc1)NCCCCC1CCCN(C(=O)c2ccccc2)C1 (stereo not drawn)
inactive: [1] 73.7% | [3] 25.5% | [4] 54.4% | [6] 46.6% | [7] 43.9%
active: [2] 7.35% | [5] 7.85%

CN1CCN(CC(=O)Nc2nc3c(s2)Nc2cc(Cl)c(Cl)cc2NC3=O)CC1
inactive: [1] 100% | [2] 107% | [3] 112% | [4] 104% | [5] 100% | [6] 110% | [7] 102%

Cc1nc2cc(NC(=O)CN3CCN(CCN4C(=O)c5cccc6cccc(c56)C4=O)CC3)ccc2s1
inactive: [1] 70.1% | [2] 57.8% | [3] 31.4% | [4] 32.5% | [5] 22.3% | [6] 59.4% | [7] 51.6%

COc1ccc(-c2cc(Cc3cccs3)c(=O)n(Cn3cncn3)n2)cc1
inactive: [1] 109% | [2] 106% | [3] 110% | [4] 93.2% | [5] 101% | [6] 108% | [7] 108%

CCCCCCCC/C=C\CCCCCCCCOc1ccccc1CC(=O)NCC[N+]1(C)CCCC1
inactive: [1] 94.5% | [2] 71.2% | [3] 78.9% | [4] 82.6% | [5] 74.7% | [6] 74.8% | [7] 51.8%

COc1ccc(C2CC(c3ccc(OC)c(OC)c3)=NN2C(=O)c2cc(OC)c(OC)c(OC)c2)cc1 (stereo not drawn)
inactive: [1] 27.6% | [3] 20.9% | [4] 27.6% | [5] 20.6% | [6] 61.1% | [7] 16.2%
active: [2] -26.6%

Cc1ccc2c(c1)O/C(=C\c1ccc([N+](=O)[O-])o1)C2=O
inactive: [1] 25.9% | [6] 64.3% | [7] 86%
active: [2] -8.75% | [3] -56.5% | [4] 9.48% | [5] -47.7%

C=Cc1nn2c(CCC(=O)c3nc4ccccc4[nH]3)nnc2s1
inactive: [1] 95.4% | [2] 100% | [3] 102% | [4] 93.8% | [5] 98.5% | [6] 98% | [7] 97.7%
